Results on twelve compounds are retold here after PubChem BioAssay (NCATS).

Records with an inconclusive call do not appear. Activity calls are given as the source filed them. Calls follow the shape of the dose curve; as a rule, active = well fitted inhibition curve with a large enough effect; inconclusive = small, poorly fitted or top-dose-only effect; inactive = flat fitted curve, though single readings scatter.
% is scaled to controls: 0 for no effect and ±100 for the full control effect; potency is read from the fitted curve at half-maximal effect.

This assay has as its system NIH3T3. The assay is described as follows: Cytotoxic Profiling of Annotated Libraries Using Quantitative High-Throughput Screening (AID 1296008). Also: nearly all actives have a fitted effect of over 60% in size. The conditions noted are these: Five cell lines viability, CellTiter-Glo ATP luminescence, 48-72 h; max response: hits give low values. A digest of the protocol: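 Cells exposed to compounds for 48 or 72 hr at 37 degrees Celsius. Viability read as ATP-coupled luminescence with CellTiter-Glo after 10 min at room temperature.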
A general note: In ATP-based viability assays light output follows the ATP content of the culture.
In the case of `COc1cc2c(cc1OC)C(C(C(=O)N(CCc1ccc(OC)c(OC)c1OC)CCc1ccc(OC)c(OC)c1OC)c1ccccc1)=NCC2` (configuration not stated), the max response is 0.673% (inactive).
With `C[C@H]1C[C@H]2[C@@H]3CCC4=CC(=O)C=C[C@]4(C)[C@@]3(Cl)[C@@H](O)C[C@]2(C)[C@@]1(O)C(=O)CO`, the max response was -12.3% (inactive).
`CC(=O)[C@H]1CC[C@H]2[C@@H]3C[C@H](C)C4=CC(=O)CC[C@]4(C)[C@H]3[C@@H](O)C[C@]12C`: the compound was classed as inactive.
`COc1cc2c(cc1OC)[C@@H]1CC(=O)[C@@H](CC(C)C)CN1CC2`: the result was inactive.
`C=C1C[C@H]2[C@@H]3C=C(C)C4=CC(=O)CC[C@]4(C)[C@H]3CC[C@]2(C)[C@@]1(OC(C)=O)C(C)=O`: the max response is -3.66% (inactive).
Turning to `CC(=O)Oc1ccc(C(c2ccc(OC(C)=O)cc2)c2ccccn2)cc1`, the max response was -2.66% (inactive).
The same measure, in the same setting: the result for `C=C1C(=C/C=C2\CCC[C@]3(C)[C@@H]([C@H](C)/C=C/[C@@H](O)C4CC4)CC[C@@H]23)C[C@@H](O)C[C@@H]1O` reads -35.8% (inactive); that for `OC(CCN1CCCCC1)(c1ccccc1)c1ccccc1`, 2.78% (inactive).
For the compound `Cc1ccccc1C(=O)Nc1ccc(C(=O)N2CCCC(N(C)C)c3ccccc32)cc1` (configuration not stated), the Potency was 9.44 µM (active).
With `CN1CCC(=C2c3ccccc3Sc3ccccc32)CC1`, the max response is -14.3% (inactive).
Turning to `CC1(C)O[C@@H]2C[C@H]3[C@@H]4CCC5=CC(=O)CC[C@]5(C)[C@@]4(F)[C@@H](O)C[C@]3(C)[C@]2(C(=O)CCl)O1`, the max response is -10.1% (inactive).
Take `COc1cccc2c1C(=O)c1c(O)c3c(c(O)c1C2=O)C[C@@](O)(C(C)=O)C[C@@H]3O[C@H]1C[C@H](N)[C@H](O)[C@H](C)O1`: the Potency was 0.133 µM (active).
